From PubChem BioAssay

How the values were obtained:
[1] = biological target: Tumor necrosis factor receptor superfamily member 10B (Homo sapiens) (UniProt O14763); test: viability loss of caspase-8 NB7 cells with TRAIL – with/without TRAIL, luminescence panel, confirmation (AID 651596); details: NB7 neuroblastoma + caspase-8, TRAIL sensitization, NB7 Caspase-8, with TRAIL, mean of runs, at 10 µM, stronger effect = higher value
[2] = as above; details: NB7 neuroblastoma + caspase-8, without TRAIL, NB7 Caspase-8, without TRAIL, mean of runs, at 10 µM

Sequence of Tumor necrosis factor receptor superfamily member 10B (Homo sapiens) (O14763 whole entry, looked up): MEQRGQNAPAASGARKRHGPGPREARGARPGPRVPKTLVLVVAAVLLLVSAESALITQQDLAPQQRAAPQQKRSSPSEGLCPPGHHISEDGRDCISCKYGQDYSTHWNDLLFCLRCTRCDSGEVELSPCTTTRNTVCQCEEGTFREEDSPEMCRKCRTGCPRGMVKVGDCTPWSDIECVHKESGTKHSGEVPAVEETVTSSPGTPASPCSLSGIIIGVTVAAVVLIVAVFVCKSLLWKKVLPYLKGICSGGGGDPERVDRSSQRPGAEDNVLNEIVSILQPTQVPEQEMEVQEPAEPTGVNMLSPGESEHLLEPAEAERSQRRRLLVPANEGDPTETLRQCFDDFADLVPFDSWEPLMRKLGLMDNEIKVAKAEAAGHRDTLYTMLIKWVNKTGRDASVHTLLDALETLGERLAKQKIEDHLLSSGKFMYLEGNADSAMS

## COc1cc(NC(=O)c2cc3cccc(OC)c3o2)cc(C(=O)Nc2cccc(C(F)(F)F)c2)c1
[1]
  activity: 36.8%
[2]
  activity: 33.5%

## Cc1ccnc(NC(=S)NC(=O)c2ccco2)c1
[1]
  activity: 65.5%
[2]
  activity: 57.7%

## Cc1ccc(C2=NN(C(=O)CCl)C(c3cccs3)C2)o1 (stereo not drawn)
[1]
  activity: 99.6%
[2]
  activity: 99.1%

## COc1ccc(C[C@H](N)C(=O)N[C@H]2[C@@H](O)[C@H](n3cnc4c(N(C)C)ncnc43)O[C@@H]2CO)cc1
[1]
  activity: 98.4%
[2]
  activity: 99.2%

## Cc1ccc(-c2nnc(NC(=O)c3ccco3)s2)cc1
[1]
  activity: 58.6%
[2]
  activity: 62.7%

## CCCCCCCCOC(=O)c1cc([N+](=O)[O-])c(Sc2ncnc3nc[nH]c23)c([N+](=O)[O-])c1
[1]
  activity: 64.1%
[2]
  activity: 62%

## S=c1nc[nH]c2nc[nH]c12
[1]
  activity: 64.5%
[2]
  activity: 69%

## COc1ccc(C2C(C(=O)N3CCN(c4ccccc4F)CC3)c3ccccc3C(=O)N2C)cc1 (stereo not drawn)
[1]
  activity: 74.5%
[2]
  activity: 59%

## Cc1cccc(NC(=S)N/N=C/c2ccc([N+](=O)[O-])s2)c1
[1]
  activity: 37.4%
[2]
  activity: 36.1%

## O=C(Nc1ccccc1C(=O)N/N=C/c1ccncc1)c1ccccc1
[1]
  activity: 91.7%
[2]
  activity: 87.5%

## O=[N+]([O-])c1cc(S(=O)(=O)C(F)(F)F)ccc1Sc1nc2ccccc2[nH]1
[1]
  activity: 33.1%
[2]
  activity: 94.2%

## O=C(Nc1ccccc1)c1nc[nH]c1C(=O)Nc1ccccc1F
[1]
  activity: 62%
[2]
  activity: 62.5%

## C=CCn1c(C)cc(C(=O)COC(=O)c2n[nH]c(=O)c3ccccc23)c1C
[1]
  activity: 74.4%
[2]
  activity: 57.4%

## Clc1ccc(OCc2nn3c(C4CCCCC4)nnc3s2)cc1
[1]
  activity: 49.8%
[2]
  activity: 71.2%

## CCOC(=O)COc1ccc(-c2nnc(-c3ccccc3)o2)cc1
[1]
  activity: 43.2%
[2]
  activity: 33.8%

## Cc1ccccc1C(=O)O/N=C(\N)c1cccc([N+](=O)[O-])c1
[1]
  activity: 80.9%
[2]
  activity: 79.9%

## Oc1ccc(-c2nnc(SCC3CCCCC3)o2)cc1
[1]
  activity: 70.1%
[2]
  activity: 84.3%

## Cc1cc(/C(N)=N/OC(=O)c2ccccc2Cl)no1
[1]
  activity: 63.5%
[2]
  activity: 68.1%

## CC(=O)Oc1ccc(/C=N\NC(=O)c2cc3c(ccc4ccccc43)o2)cc1
[1]
  activity: 64.6%
[2]
  activity: 67.7%

## COC(=O)[C@@H]1Cc2c([nH]c3ccccc23)C(C)(C)N1C(=O)CCl
[1]
  activity: 99%
[2]
  activity: 98%

## CC1(C)Cc2c(sc(NC(=O)COc3cccc4ccccc34)c2C#N)C(C)(C)N1
[1]
  activity: 85.3%
[2]
  activity: 94.1%

## NC(c1csc(NC(=O)Nc2ccc(OC(F)(F)F)cc2)n1)C1CCCCC1 (stereo not drawn)
[1]
  activity: 63.7%
[2]
  activity: 92.2%

## Clc1ccc(CN2CCc3c([nH]c4ccccc34)C2)cc1Cl
[1]
  activity: -9.62%
[2]
  activity: -14.6%

## COc1cccc(/C=C2\Oc3ccc(O)cc3C2=O)c1O
[1]
  activity: 66.8%
[2]
  activity: 56.4%

## Nc1nc(Nc2ccccc2)nc2ccccc12
[1]
  activity: 69.2%
[2]
  activity: 61.3%

## NC(=O)c1ccccc1N/C=C/C(=O)c1ccc(F)cc1
[1]
  activity: 78.8%
[2]
  activity: 73%

## CCCCn1c(NS(=O)(=O)c2ccc(C)cc2)c(S(=O)(=O)c2ccccc2)c2nc3ccccc3nc21
[1]
  activity: -5.92%
[2]
  activity: -15%

## CC(C)CC(=O)Nc1nc2c(c(=O)[nH]1)CCCC2
[1]
  activity: 69.3%
[2]
  activity: 66.5%

## CC(C)(C)NCCC(O)c1cc(C(F)(F)F)nc2c(C(F)(F)F)cccc12 (stereo not drawn)
[1]
  activity: 97.5%
[2]
  activity: 96.7%
